{"source": "PubChem BioAssay (Tox21)", "note": "Records with an inconclusive call do not appear. Calls of active or inactive are those of the source. Calls come from the whole dose curve; as a rule, active = well fitted curve in the direction sought with a large enough effect in the signal ratio in the repeat runs (not every such curve was filed as active); inconclusive = weak or mixed curves, or effect the other way; inactive = no such curve, though single readings can be large or run the other way; the % refers to the signal ratio. % is set by controls: 0 for no effect and ±100 for the full control effect."}
{"molecular_target": "Estrogen receptor (Homo sapiens) (UniProt P03372)", "sequence (P03372 whole entry, looked up)": "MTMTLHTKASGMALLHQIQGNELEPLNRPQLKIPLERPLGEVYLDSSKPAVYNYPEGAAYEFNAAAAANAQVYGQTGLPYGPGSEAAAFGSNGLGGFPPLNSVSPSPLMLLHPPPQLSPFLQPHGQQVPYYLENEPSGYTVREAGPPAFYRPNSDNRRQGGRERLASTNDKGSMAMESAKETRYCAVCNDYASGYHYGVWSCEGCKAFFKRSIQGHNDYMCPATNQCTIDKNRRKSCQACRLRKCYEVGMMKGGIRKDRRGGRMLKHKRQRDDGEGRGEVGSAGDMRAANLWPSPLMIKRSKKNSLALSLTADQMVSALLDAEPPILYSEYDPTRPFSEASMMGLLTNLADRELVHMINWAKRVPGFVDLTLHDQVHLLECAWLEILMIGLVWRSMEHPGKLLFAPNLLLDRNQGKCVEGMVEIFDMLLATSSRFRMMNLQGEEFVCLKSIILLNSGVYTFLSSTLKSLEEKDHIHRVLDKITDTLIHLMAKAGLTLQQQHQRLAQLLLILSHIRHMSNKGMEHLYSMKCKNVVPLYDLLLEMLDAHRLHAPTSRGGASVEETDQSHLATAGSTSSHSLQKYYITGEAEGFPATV", "assay": "qHTS assay to identify small molecule antagonists of the estrogen receptor alpha (ER-alpha) signaling pathway (AID 743069)", "conditions": "HEK293 ER-alpha-UAS-bla, beta-lactamase ratio, antagonist mode; series mostly up to 69.4 µM; activity, negative = inhibition: at the top concentration", "how_it_was_run": "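Antagonist mode: compounds in DMSO were co-added with 17beta-estradiol to ER-alpha-bla HEK293 cells (2% charcoal-stripped serum) and left 18 h at 37C. Reporter inhibition was measured as FRET fluorescence after 2 h LiveBLAzer substrate at room temperature.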"}
{"compound": "O=c1cc(CO)occ1O", "outcome": "inactive"}
{"compound": "NS(=O)(=O)c1cc(C(=O)O)cc(N2CCCC2)c1Oc1ccccc1", "activity, negative = inhibition": "16.8% [at 32.6 µM] (inactive)"}
{"compound": "CCOC(C)(C)C", "activity, negative = inhibition": "4.11% [at 79.1 µM] (inactive)"}
{"compound": "O=C(O)CCCl", "activity, negative = inhibition": "15.8% [at 79.1 µM] (inactive)"}
{"compound": "Cc1ccc(=O)n(-c2ccccc2)c1", "activity, negative = inhibition": "3.17% (inactive)"}
{"compound": "COC(=O)NN", "activity, negative = inhibition": "-19.4% [at 79.1 µM] (inactive)"}
{"compound": "CC(C)(O)C#CC(C)(C)O", "activity, negative = inhibition": "-4.22% [at 79.1 µM] (inactive)"}
{"compound": "OCCCC1CCCCC1", "activity, negative = inhibition": "-7.96% (inactive)"}
{"compound": "N[C@H](C(=O)O)c1ccc(O)cc1", "activity, negative = inhibition": "11% (inactive)"}
{"compound": "CCO/C([O-])=N/c1c[n+](N2CCOCC2)no1", "activity, negative = inhibition": "-3.8% [at 32.6 µM] (inactive)"}
{"compound": "O=S(O)CO", "outcome": "inactive"}
{"compound": "ClC(Cl)(Br)Br", "activity, negative = inhibition": "-8.62% (inactive)"}
{"compound": "COC(=O)C1=C(C)NC(C)=C(C(=O)OC)C1c1ccccc1[N+](=O)[O-]", "activity, negative = inhibition": "24.7% (inactive)"}
{"compound": "CCCCNC(=O)NCCCC", "activity, negative = inhibition": "32.7% (inactive)"}
{"compound": "CC(C)(CC(=O)O)C(=O)O", "activity, negative = inhibition": "9.78% (inactive)"}
{"compound": "CN1CCC(=C2c3ccccc3CC(=O)c3sccc32)CC1", "activity, negative = inhibition": "-10.2% (inactive)"}
